# Laboratory results: ChEMBL document CHEMBL1157539, “Thousands of chemical starting points for antimalarial lead identification” (Nature, 2010)
# Test system: HepG2
# Assay: GSK_TCMDC: Percent inhibition of human HepG2 cell line. Test compounds present at 10uM.
# Assay type: functional
row,SMILES,Inhibition [%]
1,CCN1CCN(c2cc(C)c3cc(NC(=O)c4ccc(OC)c([N+](=O)[O-])c4)ccc3n2)CC1,25
2,Cc1cc(-c2ccc(NC(=O)N3CCc4cc(Br)c(N5CCN(C)CC5)cc43)cc2)cc(C)n1,29
3,O=C(/C=C/c1ccc(C(F)(F)F)cc1)NCCCCCN1CCCN(C(=O)Nc2ccc(Cl)c(Cl)c2)CC1,89
4,O=C(Nc1ccc(N2CCCCC2)c(Cl)c1)c1ccco1,0
5,COCCn1ccc2c3c(N)nc(N)nc3ccc21,43
6,CC(C)(CNCc1cc(Cl)cc(Cl)c1)c1nc(-c2ccnc(N)n2)c(-c2ccc(Cl)c(O)c2)[nH]1.Cl,54
7,O=C1OC2(CN1CC1CCN(Cc3ccc(O)c(Cl)c3)CC1)c1ccccc1-c1ccccc12,32
8,Cc1nnc2c(NC(=O)NC(C)C)cc3cc(-c4ccc(CN5CCCCC5)cc4)ccc3n12,70
9,CC(C)(CNCc1ccc(F)c(F)c1)c1nc(-c2ccc(Cl)c(O)c2)c(-c2ccncc2)[nH]1.Cl,74
10,CCOc1cc(C(=O)Nc2ccc3nc(N(CC)CC)cc(C)c3c2)cc(OCC)c1OCC,16
11,Cl.Cn1nc(C(F)(F)F)cc1-c1ccc(C(=O)Nc2ccc3c(c2)CNCC3(C)C)s1,10
